This note sets out measurements from PubChem BioAssay (EPA / NIEHS).

As a reminder, the AC50 is the concentration giving half of the maximal activity seen.

Test [1] concerns the target Paired box protein Pax-6 (Homo sapiens) (UniProt P26367). Nature of the test: ATG_Pax6_CIS: Attagene CIS-FACTORIAL HepG2 Assay for human Paired Box 6 (PAX6) (AID 2282956). The note with it: HepG2 CIS-FACTORIAL PAX6 reporter transcription, RNA readout; actives raise or lower the signal. In short, it runs like this: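 Fluorescent RT-PCR products separated by capillary electrophoresis report PAX6-linked promoter mRNA in HepG2 cells 24 h post-dose. Curves fitted bidirectionally, DMSO as negative control.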

The nature of test [2]: ATG_PXRE_CIS: Attagene CIS-FACTORIAL HepG2 Assay for human Pregnane X Receptor Element (PXRE) (AID 2282957). To be noted: HepG2 Attagene CIS-FACTORIAL PXRE reporter, mRNA; actives raise or lower the signal. In short, it runs like this: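 Reporter transcripts under endogenous PXR-responsive cis-regulation quantified from total RNA of transfected HepG2 cells 24 h post-dosing, via RT-PCR with fluorescent primer extension and capillary electrophoresis. Gain or loss of signal fitted against DMSO baseline.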

The nature of test [3]: ATG_PPRE_CIS: Attagene CIS-FACTORIAL HepG2 Assay for human Peroxisome Proliferator-activated Response Element (PPRE) (AID 2282958). To be noted: HepG2 PPRE cis-element reporter, Attagene transcription factor profiling; actives raise or lower the signal. In short, it runs like this: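 HepG2 cells transiently transfected with multiplexed cis-element reporter units measure endogenous transcription factor activity. After 24 h compound exposure, reporter mRNA is quantified by RT-PCR, 6-FAM labeling, HpaI digestion and capillary electrophoresis; bidirectional fits are made against DMSO baseline.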

Test [4] can be described thus: ATG_RORE_CIS: Attagene CIS-FACTORIAL HepG2 Assay for human RAR-related Orphan Receptor Element (RORE) (AID 2282959). To be noted: HepG2 Attagene cis-factorial RORE reporter, mRNA; actives raise or lower the signal. In short, it runs like this:
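HepG2 cells transiently transfected with multiple cis-element reporter transcription units, exposed to chemical for 24 h. Reporter mRNA quantified by RT-PCR, 6-FAM primer-extension labeling, HpaI digestion and capillary electrophoresis; bidirectional fit versus DMSO baseline.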

Test [5] can be described thus: ATG_Sox_CIS: Attagene CIS-FACTORIAL HepG2 Assay for human SRY-box transcription factor (SOX) (AID 2282960). The note with it: HepG2 Attagene cis-factorial SOX reporter, mRNA; actives raise or lower the signal. In short, it runs like this:
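HepG2 cells transiently transfected with cis-element-driven multiple reporter transcription units, dosed 24 h; reporter mRNA measured by RT-PCR, FAM labelling, HpaI digestion and capillary electrophoresis. Bidirectional fit versus DMSO baseline.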

Test [6] is described as follows: ATG_SREBP_CIS: Attagene CIS-FACTORIAL HepG2 Assay for human Sterol Regulatory Element Binding (SREBP) (AID 2282962). The note with it: HepG2 Attagene cis-factorial SREBP reporter, mRNA; actives raise or lower the signal. In short, it runs like this: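 Endogenous factor activity is measured in HepG2 through multiplexed reporter units under cis-element control. Following a 24 h incubation, reporter transcripts are reverse-transcribed, PCR-amplified and sized by capillary electrophoresis; activity is fitted in both directions relative to DMSO.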

Test [7] has as its target Signal transducer and activator of transcription 3 (Homo sapiens) (UniProt P40763). Nature of the test: ATG_STAT3_CIS: Attagene CIS-FACTORIAL HepG2 Assay for human Signal Transducer and Activator of Transcription 3 (STAT3) (AID 2282963). The note with it: HepG2, Attagene cis-factorial STAT3 reporter transcription; actives raise or lower the signal. In short, it runs like this: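 Uses human liver HepG2 transiently carrying cis-regulated reporter transcription units. Following 24 h dosing, reporter mRNA induction was detected by RT-PCR and capillary electrophoresis, analysed bidirectionally versus DMSO.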

Test [8] in a line: ATG_TA_CIS: Attagene CIS-FACTORIAL HepG2 Assay for human TA Basal Promoter (AID 2282964). To be noted: HepG2 Attagene CIS-factorial TA basal promoter reporter; actives raise or lower the signal. In short, it runs like this:
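Cis-factorial format in HepG2: reporters report endogenous factors, not chimeric Gal4 fusions. After 24 h treatment, reporter transcripts were measured by RT-PCR-capillary electrophoresis fluorescence, analysed bidirectionally versus DMSO.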

Test [9] in a line: ATG_TCF_b_cat_CIS: Attagene CIS-FACTORIAL HepG2 Assay for human T-Cell-Factor with beta-catenin (TCF/b-cat) (AID 2282965). To be noted: HepG2 TCF/beta-catenin cis-reporter transcription, actives raise or lower the signal. In short, it runs like this:
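Using capillary electrophoresis as the read-out, labelled reporter cDNA fragments from transiently transfected HepG2 were sized and quantified. Exposure lasted 24 hours; activity in either direction was referenced to DMSO.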

Test [10] in a line: ATG_TAL_CIS: Attagene CIS-FACTORIAL HepG2 Assay for human TAL Basal Promoter (AID 2282966).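 Also: background control endpoint measuring basal TAL promoter reporter mRNA not a specific factor.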 To be noted: HepG2 Attagene cis-factorial TAL promoter reporter; actives raise or lower the signal. In short, it runs like this: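 Background-control endpoint: basal TAL promoter reporter transcripts in transiently transfected HepG2, measured 24 h after dosing. Read-out by RT-PCR with fluorescent primer extension and capillary electrophoresis; gain or loss of signal fitted relative to DMSO.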

The nature of test [11]: ATG_TGFb_CIS: Attagene CIS-FACTORIAL HepG2 Assay for human Transforming Growth Factor (TGF) (AID 2282967). To be noted: HepG2 Attagene CIS TGFb reporter, mRNA transcription; actives raise or lower the signal. In short, it runs like this: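 Multiplexed cis-reporter HepG2 system, 24 h treatment; mRNA induction read by fluorescence after RT-PCR and CE; DMSO negative control, bidirectional curve fitting.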

Test [12] is described as follows: ATG_VDRE_CIS: Attagene CIS-FACTORIAL HepG2 Assay for human Vitamin D Receptor Element (VDRE) (AID 2282968). The note with it: HepG2 VDRE cis-reporter transcription, actives raise or lower the signal. In short, it runs like this:
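Transfected HepG2 reporter cells, chemical treatment 24 h. RNA isolated, cDNA amplified with reporter-specific primers, products analysed by capillary electrophoresis. Endpoint fitted in both directions versus DMSO.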

In test [13] the target is Estrogen receptor (Homo sapiens) (UniProt P03372). Nature of the test: ATG_ERa_TRANS: Attagene TRANS-FACTORIAL HepG2 Assay for human Estrogen Receptor alpha (ERa) (AID 2282970; active = hit-call score of the fitted dose curve at least 0.9, where 1 is the maximum). To be noted: HepG2 Attagene TRANS ERa GAL4 reporter, mRNA. In short, it runs like this: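 Reporter transcripts were measured 24 h after dosing by RT-PCR with fluorescent primer extension and capillary electrophoresis. The system is transiently transfected HepG2 expressing exogenous NR-Gal4 chimeras driving GAL4-UAS reporters; DMSO is the baseline.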
Sequence of Estrogen receptor (Homo sapiens) (P03372 whole entry, looked up, the tested form may be a part): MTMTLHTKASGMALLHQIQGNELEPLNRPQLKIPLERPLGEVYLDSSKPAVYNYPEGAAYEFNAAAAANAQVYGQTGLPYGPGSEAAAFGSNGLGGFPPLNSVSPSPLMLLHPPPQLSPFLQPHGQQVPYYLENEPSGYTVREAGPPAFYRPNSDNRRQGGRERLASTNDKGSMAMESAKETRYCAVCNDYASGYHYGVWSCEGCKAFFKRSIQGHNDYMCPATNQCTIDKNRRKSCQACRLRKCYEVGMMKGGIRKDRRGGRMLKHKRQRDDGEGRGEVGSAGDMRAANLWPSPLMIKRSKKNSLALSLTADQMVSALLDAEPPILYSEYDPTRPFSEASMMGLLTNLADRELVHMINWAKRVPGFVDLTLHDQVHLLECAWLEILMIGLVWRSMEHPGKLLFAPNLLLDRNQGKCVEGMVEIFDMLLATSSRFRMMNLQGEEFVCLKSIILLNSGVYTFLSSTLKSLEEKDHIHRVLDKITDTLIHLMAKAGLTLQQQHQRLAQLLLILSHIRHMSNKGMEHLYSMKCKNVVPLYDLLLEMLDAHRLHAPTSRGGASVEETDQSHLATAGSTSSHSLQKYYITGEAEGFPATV

Test [14] concerns the target X-box-binding protein 1 (Homo sapiens) (UniProt P17861). Nature of the test: ATG_Xbp1_CIS: Attagene CIS-FACTORIAL HepG2 Assay for human X-box Binding Protein 1 (XBP1) (AID 2282972). To be noted: HepG2 XBP1 cis-element reporter, Attagene multiplex; actives raise or lower the signal. In short, it runs like this:
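Multiplexed cis-reporter readout in transfected HepG2 liver cells. Exposure lasted 24 hours. Activity in either direction was fitted against DMSO as negative control and baseline.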

Test [15] is described as follows: ATG_M_19_TRANS: Attagene TRANS-FACTORIAL HepG2 Assay for M19 Transcription Factor (Internal Marker) (AID 2282974; active = hit-call score of the fitted dose curve at least 0.9, where 1 is the maximum). To be noted: HepG2 Attagene TRANS-FACTORIAL M19 internal marker reporter. In short, it runs like this:
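HepG2 cells transiently transfected with multiple GAL4-UAS reporter transcription units were exposed to chemicals for 24 h. Reporter mRNA was read by RT-PCR, 6-FAM primer extension, HpaI digestion and capillary electrophoresis; gain of signal fitted relative to DMSO.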

For test [16], the target named is Transcription factor Sp1 (Homo sapiens) (UniProt P08047). Nature of the test: ATG_Sp1_CIS: Attagene CIS-FACTORIAL HepG2 Assay for human Specificity Protein 1 (Sp1) (AID 2282961). To be noted: HepG2 Sp1 cis-reporter transcription, actives raise or lower the signal. In short, it runs like this:
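HepG2 cells transiently transfected with multiple reporter transcription units driven by cis-regulatory elements; Sp1-responsive reporter mRNA measured 24 h after dosing by RT-PCR and capillary electrophoresis fluorescence, fitted bidirectionally against DMSO baseline.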

Test [17] addresses Steroid hormone receptor ERR1 (Homo sapiens) (UniProt P11474). Nature of the test: ATG_ERRa_TRANS: Attagene TRANS-FACTORIAL HepG2 Assay for human Estrogen-Related Receptor alpha (ERRa) (AID 2282971; active = hit-call score of the fitted dose curve at least 0.9, where 1 is the maximum). The note with it: HepG2 Attagene TRANS reporter, ERRa transactivation. In short, it runs like this:
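Reporter transcripts from ERRa-Gal4 chimera activity measured in transiently transfected human HepG2 cells 24 hours after dosing, using RT-PCR with 6-FAM primer extension, HpaI digestion and capillary electrophoresis; DMSO is baseline.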

Test [18] can be described thus: ATG_GAL4_TRANS: Attagene TRANS-FACTORIAL HepG2 Assay for GAL4 (Internal Marker) (AID 2282976; active = hit-call score of the fitted dose curve at least 0.9, where 1 is the maximum). The note with it: HepG2 Attagene TRANS GAL4 internal marker reporter. In short, it runs like this: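 In transfected human HepG2 liver cells dosed 24 h, GAL4 reporter mRNA serves as a baseline marker. Detection by RT-PCR with fluorescent capillary electrophoresis, activity fitted upward relative to DMSO.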

Test [19] has as its target Estrogen-related receptor gamma (Homo sapiens) (UniProt P62508). Nature of the test: ATG_ERRg_TRANS: Attagene TRANS-FACTORIAL HepG2 Assay for human Estrogen-Related Receptor gamma (ERRg) (AID 2282977; active = hit-call score of the fitted dose curve at least 0.9, where 1 is the maximum;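 also: hits increase reporter signal over DMSO so potencies reflect activators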). To be noted: HepG2 Attagene TRANS reporter, ERRg transactivation. In short, it runs like this:
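Exogenous NR-Gal4 chimera activity was assessed in HepG2 cells bearing transfected GAL4-UAS reporters. After 24 h dosing, total RNA underwent RT-PCR, fluorescent primer extension and HpaI digestion before capillary electrophoresis, with gain of signal scored against DMSO.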

In test [20] the target is Nuclear receptor subfamily 1 group I member 3 (Homo sapiens) (UniProt Q14994). Nature of the test: ATG_CAR_TRANS: Attagene TRANS-FACTORIAL HepG2 Assay for human Constitutive Androstane Receptor (CAR) (AID 2282969; active = hit-call score of the fitted dose curve at least 0.9, where 1 is the maximum;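 also: activators raise reporter mRNA above DMSO so AC50 marks induction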). The note with it: HepG2 Attagene TRANS-FACTORIAL CAR reporter. In short, it runs like this:
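Steps: transient transfection of HepG2 with multiple GAL4-UAS reporter units; 24 h compound incubation; RNA isolation, RT-PCR, 6-FAM primer extension, HpaI digest; capillary electrophoresis. Gain-of-signal relative to DMSO negative control.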

Records with an inconclusive call do not appear. Activity calls are given as the source filed them. The calls were made as follows, unless noted: active = hit-call score of the fitted dose curve at least 0.9, where 1 is the maximum; inactive = score below 0.9.

Sequence of Signal transducer and activator of transcription 3 (Homo sapiens) (P40763 whole entry, looked up): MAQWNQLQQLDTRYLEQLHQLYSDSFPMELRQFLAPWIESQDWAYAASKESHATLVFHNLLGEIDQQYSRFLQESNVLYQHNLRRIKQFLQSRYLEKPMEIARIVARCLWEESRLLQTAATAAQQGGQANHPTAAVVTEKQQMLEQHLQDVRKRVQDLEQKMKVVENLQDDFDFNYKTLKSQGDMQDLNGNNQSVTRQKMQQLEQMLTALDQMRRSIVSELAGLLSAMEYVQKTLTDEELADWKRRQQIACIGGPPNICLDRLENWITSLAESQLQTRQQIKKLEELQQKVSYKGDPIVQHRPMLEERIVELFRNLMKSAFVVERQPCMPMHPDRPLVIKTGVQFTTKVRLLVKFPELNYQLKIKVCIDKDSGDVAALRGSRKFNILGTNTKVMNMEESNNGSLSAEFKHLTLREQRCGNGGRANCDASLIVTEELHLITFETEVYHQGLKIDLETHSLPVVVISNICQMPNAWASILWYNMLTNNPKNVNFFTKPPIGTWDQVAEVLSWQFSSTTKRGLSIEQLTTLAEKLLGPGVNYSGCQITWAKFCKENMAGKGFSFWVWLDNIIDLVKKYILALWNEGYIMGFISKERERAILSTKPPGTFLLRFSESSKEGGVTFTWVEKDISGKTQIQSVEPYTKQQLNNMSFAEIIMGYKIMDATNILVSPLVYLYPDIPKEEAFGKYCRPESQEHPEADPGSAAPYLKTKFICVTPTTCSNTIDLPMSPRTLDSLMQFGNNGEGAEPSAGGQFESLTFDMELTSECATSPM
Sequence of X-box-binding protein 1 (Homo sapiens) (P17861 whole entry, looked up): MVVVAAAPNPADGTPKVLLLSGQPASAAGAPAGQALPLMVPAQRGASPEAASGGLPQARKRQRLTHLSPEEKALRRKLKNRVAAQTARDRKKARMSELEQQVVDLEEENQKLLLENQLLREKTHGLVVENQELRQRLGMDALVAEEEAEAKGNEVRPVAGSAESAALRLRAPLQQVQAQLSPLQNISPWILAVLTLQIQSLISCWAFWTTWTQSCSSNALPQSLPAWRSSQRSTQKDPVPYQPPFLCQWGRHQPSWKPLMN
Sequence of Paired box protein Pax-6 (Homo sapiens) (P26367 whole entry, looked up): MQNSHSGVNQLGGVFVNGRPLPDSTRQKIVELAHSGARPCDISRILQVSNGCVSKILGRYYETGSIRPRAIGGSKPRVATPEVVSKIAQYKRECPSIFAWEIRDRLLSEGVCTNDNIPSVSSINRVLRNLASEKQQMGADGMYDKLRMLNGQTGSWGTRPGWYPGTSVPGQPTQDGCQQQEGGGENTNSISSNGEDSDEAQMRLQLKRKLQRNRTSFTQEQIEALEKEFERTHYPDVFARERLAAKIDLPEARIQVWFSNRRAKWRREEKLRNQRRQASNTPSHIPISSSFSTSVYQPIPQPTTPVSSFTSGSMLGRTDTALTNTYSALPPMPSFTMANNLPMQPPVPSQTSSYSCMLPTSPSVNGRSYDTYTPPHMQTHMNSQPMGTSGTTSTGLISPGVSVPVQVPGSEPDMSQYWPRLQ
Sequence of Nuclear receptor subfamily 1 group I member 3 (Homo sapiens) (Q14994 whole entry, looked up, the tested form may be a part): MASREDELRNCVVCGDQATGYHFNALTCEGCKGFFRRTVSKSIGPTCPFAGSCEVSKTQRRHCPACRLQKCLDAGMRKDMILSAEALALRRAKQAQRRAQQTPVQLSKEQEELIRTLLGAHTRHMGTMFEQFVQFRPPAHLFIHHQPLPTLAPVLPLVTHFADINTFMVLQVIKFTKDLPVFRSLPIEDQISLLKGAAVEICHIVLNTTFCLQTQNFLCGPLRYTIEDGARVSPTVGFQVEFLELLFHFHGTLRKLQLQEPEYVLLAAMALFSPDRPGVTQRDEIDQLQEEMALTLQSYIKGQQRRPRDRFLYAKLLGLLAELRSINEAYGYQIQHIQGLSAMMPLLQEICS
Sequence of Transcription factor Sp1 (Homo sapiens) (P08047 whole entry, looked up): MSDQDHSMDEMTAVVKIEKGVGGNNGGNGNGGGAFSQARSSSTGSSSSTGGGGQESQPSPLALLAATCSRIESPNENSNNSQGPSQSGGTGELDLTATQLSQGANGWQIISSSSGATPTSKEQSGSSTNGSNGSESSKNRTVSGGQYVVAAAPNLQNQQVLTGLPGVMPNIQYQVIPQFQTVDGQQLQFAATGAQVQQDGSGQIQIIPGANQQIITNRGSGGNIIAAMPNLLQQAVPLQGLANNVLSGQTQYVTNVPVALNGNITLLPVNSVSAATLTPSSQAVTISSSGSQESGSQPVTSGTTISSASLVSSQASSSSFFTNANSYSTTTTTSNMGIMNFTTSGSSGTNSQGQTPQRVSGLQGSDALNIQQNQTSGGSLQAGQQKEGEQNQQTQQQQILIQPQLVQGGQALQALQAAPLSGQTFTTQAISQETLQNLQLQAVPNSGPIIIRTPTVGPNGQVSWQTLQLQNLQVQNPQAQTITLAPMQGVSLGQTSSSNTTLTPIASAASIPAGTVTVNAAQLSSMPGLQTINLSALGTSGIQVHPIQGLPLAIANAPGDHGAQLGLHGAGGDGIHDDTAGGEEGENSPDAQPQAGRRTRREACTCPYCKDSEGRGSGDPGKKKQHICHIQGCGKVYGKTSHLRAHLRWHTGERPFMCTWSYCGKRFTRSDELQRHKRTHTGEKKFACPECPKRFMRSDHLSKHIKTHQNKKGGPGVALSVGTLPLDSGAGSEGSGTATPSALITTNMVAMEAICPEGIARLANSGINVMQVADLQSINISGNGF
Sequence of Estrogen-related receptor gamma (Homo sapiens) (P62508 whole entry, looked up, the tested form may be a part): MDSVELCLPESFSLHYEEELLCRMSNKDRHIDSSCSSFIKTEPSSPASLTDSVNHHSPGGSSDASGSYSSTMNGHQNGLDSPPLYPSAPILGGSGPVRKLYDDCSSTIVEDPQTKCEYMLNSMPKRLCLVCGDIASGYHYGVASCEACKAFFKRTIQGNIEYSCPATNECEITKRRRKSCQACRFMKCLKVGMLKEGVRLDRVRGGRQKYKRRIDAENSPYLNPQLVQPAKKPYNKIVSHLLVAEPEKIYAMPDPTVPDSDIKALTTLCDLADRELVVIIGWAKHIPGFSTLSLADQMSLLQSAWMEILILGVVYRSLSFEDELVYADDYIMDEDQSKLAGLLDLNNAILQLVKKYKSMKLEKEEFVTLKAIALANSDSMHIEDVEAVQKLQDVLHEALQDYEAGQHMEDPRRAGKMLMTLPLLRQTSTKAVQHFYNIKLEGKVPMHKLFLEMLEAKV
Sequence of Steroid hormone receptor ERR1 (Homo sapiens) (P11474 whole entry, looked up, the tested form may be a part): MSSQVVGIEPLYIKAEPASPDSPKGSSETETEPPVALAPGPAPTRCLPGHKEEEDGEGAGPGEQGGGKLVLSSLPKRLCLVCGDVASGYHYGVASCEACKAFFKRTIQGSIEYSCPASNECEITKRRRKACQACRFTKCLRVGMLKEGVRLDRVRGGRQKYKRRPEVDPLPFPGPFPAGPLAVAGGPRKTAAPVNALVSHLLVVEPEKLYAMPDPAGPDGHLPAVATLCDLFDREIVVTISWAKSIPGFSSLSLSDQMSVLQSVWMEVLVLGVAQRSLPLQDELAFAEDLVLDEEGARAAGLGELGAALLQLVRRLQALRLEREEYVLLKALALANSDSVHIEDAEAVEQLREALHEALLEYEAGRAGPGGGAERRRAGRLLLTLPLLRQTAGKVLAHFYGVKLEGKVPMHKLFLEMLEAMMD

Take `Cn1c(=O)cc(Oc2ccc(F)cc2F)c2cnc(NCC(C)(C)O)nc21`: the outcome in [1], in [2], in test [3], in test [4], in [5] and in test [6] was inactive. In addition, the compound was classed as inactive in test [7], in test [8], in test [10], in test [11], in test [12] and in test [13]. For the same compound, the compound was classed as inactive in test [14] and in test [15]. Also, the AC50 in test [9] is 56.9 µM (active).
With `COC(=O)c1c(Cl)c(Cl)c(C(=O)OC)c(Cl)c1Cl`, the compound was called inactive in [1], in test [3], in test [4], in [5], in test [16] and in [6]. Further, the outcome in test [7], in [8], in test [9], in [10], in test [11] and in [12] was inactive. Besides, the compound was called inactive in test [13], in test [17], in [14], in test [15], in test [18] and in [19]. In addition, the AC50 in test [2] was 25.8 µM (active).
`Nc1nc2ncc(CNc3ccc(C(=O)N[C@@H](CCC(=O)O)C(=O)O)cc3)nc2c(=O)[nH]1`: the compound was called inactive in test [1], in [2], in test [3], in test [4], in test [5] and in test [16]. In addition, the result in test [6], in [7], in test [8], in [9], in [10] and in test [11] was inactive. For the same compound, the call in test [12], in test [20], in test [14], in test [15] and in [18] was inactive.
In the case of `COc1ccc(-n2nc(C(F)F)cc2-c2ccc(S(C)=O)cc2)cc1` (stereo unspecified), the outcome in [1], in test [3], in test [4], in test [5], in test [16] and in test [7] was inactive. Moreover, the outcome in test [8], in test [9], in test [10], in test [11], in test [12] and in [13] was inactive. Moreover, the result in [14] and in [15] was inactive. Also, the results for the AC50 in test [2] and in test [6] were 26.6 µM (active) and 126 µM (active), respectively.
On to `Cn1cnc([N+](=O)[O-])c1Sc1ncnc2nc[nH]c12`, for which the outcome in test [1], in test [2], in test [3], in test [4], in test [5] and in test [16] was inactive. Moreover, the compound was classed as inactive in [6], in test [7], in test [8], in test [9], in test [10] and in test [11]. In addition, the compound was called inactive in [20] and in test [14]. The AC50 in test [13] is 46.1 µM (active).
For `Fc1ccccc1[C@@H](F)COC1CCC(Nc2ncnc3[nH]ncc23)CC1` (stereo partly specified), the compound was classed as inactive in test [1], in test [5], in test [7], in [9], in test [10] and in [11]. Also, the compound was classed as inactive in [14] and in test [15]. Also, the AC50 in [2] is 25.4 µM (active); in test [3] it was 4.79 µM (active); in test [4], 26.1 µM (active); in test [16] it was 168 µM (active); in [6], 4.65 µM (active); in test [8] it was 4.57 µM (active). Further, the AC50 in test [12] was 26 µM (active).
As to `Cc1ccc(C)c(O)c1`, the compound was classed as inactive in [1], in test [2], in test [3], in [4], in test [5] and in [6]. The outcome in test [7], in test [8], in [9], in [10], in test [11] and in [12] was inactive. Besides, the result in [20] and in [14] was inactive.
